Several values for one entry are separate records, joined by “and”; a condition that tells them apart may be missing. Identical values can stand only once. Some structures have more than one record in an assay (separate samples or runs), and their calls can disagree. Activity calls are given as the source filed them. The calls were made as follows: active = hit-call score of the fitted dose curve at least 0.9, where 1 is the maximum; inactive = score below 0.9.

A short description of this assay: BSK_4H_SRB: Viability Assessment in the BioMAP Diversity Plus: 4H Assay (AID 2283027).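 As to AC50: curves fitted both ways versus DMSO so AC50 may be loss or gain.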 The note with it: primary human endothelial cells (HUVEC). The protocol:
BSK_4H is a cell-based, multiplexed-readout assay that uses umbilical vein endothelium, a human vascular primary cell, with measurements taken at 24 hours after chemical dosing in a 96-well plate.BSK_4H_SRB is an assay component measured in the BSK_4H assay. It measures […] related to cell death using Sulforhodamine staining technology.Data from the assay component BSK_4H_SRB was analyzed into 1 assay endpoint. This assay endpoint, BSK_4H_SRB, was analyzed with bidirectional fitting relative to DMSO as the negative control and baseline of activity. Using a type of viability reporter, gain or loss-of-signal activity can be used to understand changes in the signaling. Furthermore, this assay endpoint can be referred to as a primary readout, because this assay has produced multiple assay endpoints where this one serves a signaling function. To generalize the intended target to other relatable targets, this assay endpoint is annotated to the cell morphology intended target family, where the subfamily is cell conformation.
The levels of cell surface (or secreted, indicated by the prefix "s") biomarker endpoints were measured by ELISA. Overt cytotoxicity to cells in confluent adherent cultures (all systems other than the BT system) was assessed by measuring total protein levels using sulforhodamine B (SRB) staining in parallel cultures at the time of biomarker measurements, indicated as SRB endpoints. For proliferation assays for adherent cell types, individual cell types are cultured at sub-confluence and relative cell numbers quantified by SRB staining at time points optimized for each system (48 h: 3C and CASM3C systems; 72 h: BT and HDF3CGF systems; 96 h: SAg system). SRB was performed by staining cells with 0.1% SRB after fixation with 10% TCA and reading wells at 560 nm.Viability and proliferation of PBMC (T cells) was quantified by Alamar Blue reduction for the SAg and BT systems. For PBMC viability (referred to as PBMC Cytotoxicity within the assay endpoint names), cells were plated (75,000/well in a 96-well plate) and then chemical samples added for 1 h before addition of activators, SEB and TSST-1 (20 ng/mL final concentration each). Cells were incubated for 90 h. Then, Alamar Blue (20 uL/well) (Invitrogen, Cat DAL1100) was added for 6 h, and the plates were read with a fluorescence microplate reader at 546/580 nm (excitation/emission). For PBMC proliferation, cells were plated and activated as above but incubated for only 16 h prior to addition of Alamar Blue. Plates were read after 6 h.
Regarding `OC(c1ccc(Cl)cc1)(c1cncnc1)c1ccccc1Cl` (stereo not given), the result was inactive.

The term AC50 denotes the midpoint of the concentration-response curve, whichever way the signal moves. `CCCCNC(=O)OCC#CI`: the AC50 is 29 µM (active) and 27.9 µM (active).

For the compound `Cc1cc(Cl)ccc1OCC(=O)O`, the result was inactive.

Regarding `CCc1nn(C)c(C(=O)NCc2ccc(C(C)(C)C)cc2)c1Cl`, the AC50 was 33.7 µM (active).

Take `CC(Oc1ccc(Cl)cc1Cl)C(=O)O` (stereo not given): the result was inactive.

Take `CCOP(=S)(OCC)SCn1c(=O)oc2cc(Cl)ccc21`: the outcome was inactive.

As for `C=CC1(C)OC(=O)N(c2cc(Cl)cc(Cl)c2)C1=O` (stereo not given), the outcome was inactive.

In the case of `CC1COC(Cn2cncn2)(c2ccc(Oc3ccc(Cl)cc3)cc2Cl)O1` (stereo not given), the AC50 was 26.9 µM (active).

Turning to `COC(=O)C=C(C)OP(=O)(OC)OC`, the outcome was inactive.

On to `CNC(=S)S`, for which the AC50 was 20 µM (active).

As to `CCOC(=O)CC(SP(=S)(OC)OC)C(=O)OCC` (stereo not given), the result was inactive.

On to `Oc1ccccc1-c1ccccc1`, for which the outcome was inactive.

In the case of `C=CCC1=C(C)[C@@H](OC(=O)[C@@H]2[C@@H](C=C(C)C)C2(C)C)CC1=O`, the AC50 is 30.2 µM (active).

On to `COC(=O)N(OC)c1ccccc1COc1ccn(-c2ccc(Cl)cc2)n1`, for which the half-maximal activity concentration (AC50) was 10.5 µM (active).

As to `CON(C)C(=O)Nc1ccc(Cl)c(Cl)c1`, the outcome was inactive.

With `CC(C)C1(C)N=C(c2nc3ccccc3cc2C(=O)O)NC1=O` (stereo not given), the result was inactive.

For `CC(C)(C)c1ccc(CSc2cnn(C(C)(C)C)c(=O)c2Cl)cc1`, the AC50 was 16.5 µM (active).

Regarding `COc1nc(C)nc(NC(=O)NS(=O)(=O)c2ccccc2CCC(F)(F)F)n1`, the outcome was inactive.

For the compound `COC(=O)c1ccccc1C(=O)OC`, the outcome was inactive.

In the case of `CCON=C(CC)C1=C(O)CC(c2c(C)cc(C)cc2C)CC1=O` (stereo not given), the outcome was inactive.

Consider `N#Cc1nn(-c2c(Cl)cc(C(F)(F)F)cc2Cl)c(N)c1S(=O)C(F)(F)F` (stereo not given), for which the AC50 was 33.5 µM (active).

Take `C=CCC1=C(C)C(OC(=O)C2C(C=C(C)C)C2(C)C)CC1=O` (stereo not given): the AC50 was 32.7 µM (active) [middle of 4 runs].

On to `COP(N)(=O)SC` (stereo not given), for which the result was inactive.

In the case of `Cc1ccc(-c2c(Cl)nc(C#N)n2S(=O)(=O)N(C)C)cc1`, the AC50 was 25.5 µM (active).

As for `CCCCC(CC)COC(=O)c1ccccc1C(=O)OCC(CC)CCCC` (stereo not given), the outcome was inactive.

On to `CCCN(CCC)c1c([N+](=O)[O-])cc(S(N)(=O)=O)cc1[N+](=O)[O-]`, for which the concentration at half-maximal activity (AC50) was 32.3 µM (active) [middle of 4 runs].

For the compound `N#Cc1cc(Br)c(O)c(Br)c1`, the AC50 was 19 µM (active).

Regarding `CCCCNC(=O)n1c(NC(=O)OC)nc2ccccc21`, the AC50 was 14 µM (active).

In the case of `O=C(O)c1nc(Cl)ccc1Cl`, the outcome was inactive.

In the case of `CCCCOC(=O)c1ccccc1C(=O)OCCCC`, the outcome was inactive.

Consider `CS/C(C)=N/OC(=O)N(C)SN(C)C(=O)O/N=C(\C)SC`, for which the AC50 was 29.6 µM (active).

As for `CO/C=C(/C(=O)OC)c1ccccc1Oc1cc(Oc2ccccc2C#N)ncn1`, the AC50 is 26.7 µM (active) and 16.4 µM (active) and 24.2 µM (active); the result was inactive.

As to `CCNc1nc(Cl)nc(NC(C)C)n1`, the result was inactive.

Consider `Fc1ccc(Oc2ccnc3cc(Cl)cc(Cl)c23)cc1`, for which the AC50 is 30.8 µM (active).

For `N#CC(CCc1ccc(Cl)cc1)(Cn1cncn1)c1ccccc1` (stereo not given), the result was inactive.

As to `COP(=S)(OC)Oc1nc(Cl)c(Cl)cc1Cl`, the result was inactive.

Take `COc1ccc(C(c2ccc(OC)cc2)C(Cl)(Cl)Cl)cc1`: the AC50 is 26.9 µM (active).

As for `COc1nc(C)nc(NC(=O)NS(=O)(=O)c2ccccc2Cl)n1`, the result was inactive.

Turning to `CCNc1nc(Cl)nc(NCC)n1`, the result was inactive.

(Values after PubChem BioAssay (EPA / NIEHS).)
